Screens: PubChem, National Center for Advancing Translational Sciences (NCATS)
HCMV antiviral: blocks human cytomegalovirus replication; HFF cells, HCMV-luciferase reporter, 72 h; active compounds read low; activity change, negative = inhibition, % at 57.5 µM; actives 4.5% (n = 410,000); AID 1259415; in the data active = activity change below about -60%; inconclusive = no clear call, values can overlap the other calls; inactive = above about -39%; note: % is set by controls: 0 for no effect and ±100 for the full control effect
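Steps: HFFs plated, 16 h 37C; compounds added; HCMV-luciferase added to MOI 1 PFU/cell; 72 h 37C; OneGlo reagent, 5 min room temperature; luminescence read, normalized to controls.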
HCV inh: blocks hepatitis C virus | Potency, µM (top dose mostly 41.8 µM), for the others: top-dose activity change, negative = inhibition, actives largely listed as inhibitors | actives 3.4% (n = 340,000) | Huh7.5.1 HCVcc-Cre infection, luciferase reporter, 44 h; active = well fitted inhibition curve with a large enough effect; inconclusive = small, poorly fitted or top-dose-only effect, or another doubt; inactive = no such curve, though single readings can be large or run the other way; note: potency is the fitted concentration of half-maximal effect; % is set by controls: 0 for no effect and ±100 for the full control effect
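Cells (1,000/well) were plated 4 h before compound, then infected with HCVcc-Cre virus (~0.5 moi). After 44 h further culture, infection was read as luciferase luminescence following a 15 min substrate incubation at room temperature.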
Marburg entry inh: Marburg virus entry inhibition. actives 1.8% (n = 300,000). AID 540276. Potency, µM (titrated, usually from 37.8 µM), without a hit: top-dose activity change, negative = inhibition, actives largely listed as inhibitors. Marburg virus pseudotyped entry inhibition, cell reporter; calls by dose curve; tested in HEK293 cells; note: potency is the fitted concentration of half-maximal effect; % is set by controls: 0 for no effect and ±100 for the full control effect
Lassa entry inh: Lassa virus entry inhibition | Lassa virus pseudotype entry inhibition, cell reporter | Potency, µM (doses to about 37.9 µM), inactives show at the top dose activity change, negative = inhibition, usual class: inhibitors | actives 1.2% (n = 300,000); calls by dose curve; tested in HEK293 cells; note: potency is the fitted concentration of half-maximal effect; % is set by controls: 0 for no effect and ±100 for the full control effect; nearly all actives have a fitted effect of over 50% in size
SARS PLP yeast: inhibitors of SARS-CoV papain-like protease in yeast; S. cerevisiae expressing SARS-CoV PLpro, growth rescue; Potency, µM (doses to about 32.9 µM), without a hit: at the highest dose activity, positive = growth rescue, hits mostly activators; actives 0.19% (n = 330,000); AID 485353; calls by dose curve; note: potency is the fitted concentration of half-maximal effect; 0% is about no effect; nearly all actives have a fitted effect of over 55% in size
FMDV antiviral: blocks foot and mouth disease virus | FMDV antiviral cell-based qHTS | Potency, µM (titrated, usually from 57.9 µM), without a hit: at the top dose activity change, negative = inhibition, hits mostly inhibitors | actives 1.2% (n = 410,000) | AID 1159524; calls by dose curve; tested in HEK293T cells; note: read-out not given here; potency is the fitted concentration of half-maximal effect; % is set by controls: 0 for no effect and ±100 for the full control effect; nearly all actives have a fitted effect of over 45% in size
Starred values were filed as active, the others as inactive; ? = inconclusive; nt = not tested or not shown; ! = a repeat was not active; [ ] = dose if it differs, or a comment. Rows were chosen to be rich in hits. Some 8% of all compounds tested hit in one or more screens of this group.

SMILES	HCMV antiviral	HCV inh	Marburg entry inh	Lassa entry inh	SARS PLP yeast	FMDV antiviral
CCC(=O)N1CCc2cc(S(=O)(=O)CCC(=O)N3CCN(c4cccc(C)c4)C(C)C3)ccc21 (stereo not given)	?	nt	-18%[46.1 µM]	-28%[46.1 µM]	nt	0%
COc1cc(/C=N/Nc2ccc(C(=O)O)cc2)ccc1O	99	-5%	?	?	2%	?
Cc1cccc(NCc2nnc3n2CCCCC3)c1C	16	nt	nt	4%[46.1 µM]	nt	7%
O=C(CN1CCN(c2ccccn2)CC1)Nc1cccc(Cl)c1Cl	-24	-1%	-31%	7.1µM*	-3%	-18%
COc1ccc(CCNC(=O)c2ccc3c(c2)N(Cc2ccc(F)cc2)C(=O)c2ccccc2S3(=O)=O)cc1OC	-24	nt	10µM*	-27%[46.1 µM]	nt	-1%
CCOc1ccc(CCNC(=O)c2cn(CC)c3ccc(S(=O)(=O)N4CCCCCC4)cc3c2=O)cc1OCC	-34	nt	-17%[46.1 µM]	-12%[46.1 µM]	nt	-5%
Cc1nnc(SCC(=O)Nc2ccccc2NC(=O)CSc2nnc(C)s2)s1	13	7%	-5%	5%	nt	-7%
O=C1C2(c3ccccc3)CN(CCO)CC1(c1ccccc1)CN(CCO)C2	23	18%	0%	-2%	2%	-4%
CCN1CCN(c2ccc(S(=O)(=O)N3CCOCC3)cc2NC(=O)C(C)Oc2cccc(Cl)c2)CC1 (stereo not given)	-10	?	?	?	3%	-13%
CCSc1nc2c(c(=O)[nH]c(=O)n2C)n1CC(O)COc1ccc(Cl)cc1 (stereo not given)	10	nt	nt	-16%[46.1 µM]	nt	-17%
COc1cccc(-c2csc(-c3c(N)c(C(=O)c4ccccc4)n4ccccc34)n2)c1	-24	nt	1%[46.1 µM]	-4%[46.1 µM]	nt	-16%
CCOC(=O)NNC(=O)CCn1c2c(c3ccccc31)CCCC2	-89*	?	nt	nt	0%	-5%
CC1CCN(c2nc3c(c(=O)n(C)c(=O)n3C)n2CCSc2nc3ccccc3s2)CC1	-34	11µM*	?	?	-2%	0%
COc1ccc(CCNC(=O)C(=O)NCC(c2ccc3c(c2)OCO3)N2CCOCC2)cc1OC (stereo not given)	31	nt	nt	-11%[46.1 µM]	nt	-19%
CCOc1ccccc1C(=O)NCC(c1cccs1)S(=O)(=O)c1ccc(F)c(C)c1 (stereo not given)	-18	nt	nt	13%[46.1 µM]	nt	-14%
CCN(CC)CCNc1cc(C)nc2c1C(=O)C(=O)C=C2N1CCCCC1	-98*	?	nt	nt	0%	?
CC1=NNC(=O)/C1=C\c1cn(-c2ccccc2)nc1-c1ccc(Cl)cc1	-102*	?	?	?	-5%	10µM*
COc1ccc(COC(=O)N/C=C/c2ccco2)cc1	-12	4%	2%[46.1 µM]	1.2µM*	0%	10%
COC(=O)c1cc2ccccn2c2c(C(=O)OC)c(C(=O)OC)cc1-2	46	?	?	-28%	15%	?
CCCOc1ccc(Oc2nc(NC)nc(N3CCOCC3)n2)nn1	171	nt	1%[46.1 µM]	18%[46.1 µM]	nt	-8%
COc1cccc(-n2c(SCC(=O)Nc3ccc4c(c3)OCO4)nc3c([nH]c4ccccc43)c2=O)c1	-3	nt	nt	-29%[46.1 µM]	nt	-23%
CCn1c(C)c(P(c2ccccc2)c2ccccc2)[n+]2ccccc12	-61*	-15%	?	-12%	1%	?
Cc1csc(NC(=O)c2ccc3c(c2)OCO3)n1	43	0%	?	7.1µM*	-4%	12%
COc1cc(/C=C2\SC(=O)N(Cc3ccc(Cl)cc3)C2=O)cc([N+](=O)[O-])c1O	-23	-17%	?	?	1%	?
COc1cc([N+](=O)[O-])cc(/C=C2/SC(=S)N(Cc3ccccc3)C2=O)c1O	-88*	-28%	nt	nt	-11%	?
SMILES	HCMV antiviral	HCV inh	Marburg entry inh	Lassa entry inh	SARS PLP yeast	FMDV antiviral
O=C(Nc1cc(C(F)(F)F)ccc1Cl)c1cc(S(=O)(=O)NCc2ccccc2)ccc1F	-16	nt	nt	23%[46.1 µM]	nt	6%
N/C(=N\OC(=O)c1cccc(Cl)c1)c1ccccn1	9	-5%	3.7µM*	7.9µM*	-95%	-57%
COC(=O)CC1C(=O)NCCN1C(=O)CN1Cc2ccccc2OC(c2ccccc2)C1 (stereo not given)	nt	nt	nt	nt	nt	9%
CCc1ccc(CNCc2c(C(=O)O)n(Cc3cccc(F)c3)c3cc(OC)ccc23)cc1	?	nt	nt	?	nt	-18%
COc1ccccc1CCNC(=O)C(=O)NCC(c1ccc2c(c1)OCO2)N1CCOCC1 (stereo not given)	36	nt	nt	-5%[46.1 µM]	nt	-23%
O=C1C(Cl)=CC(=Nc2ccc(O)cc2)C=C1Cl	-79*	-4%	nt	nt	-9%	21%
Cc1cccc(NC(=O)Nc2ccccc2)n1	-65*	-8%	?	4%[46.1 µM]	0%	28%
Cc1noc(NS(=O)(=O)c2ccc(NC(=O)c3ccc(Br)cc3)cc2)c1C	2	nt	nt	7%[46.1 µM]	nt	15%
COc1ccccc1Nc1nn2c(=O)c3ccc(C(=O)NCCC4=CCCCC4)cc3nc2s1	-106*	nt	nt	?	nt	?
COc1ccc(-c2nc3ccccc3c(=O)n2-c2cccnc2)cc1	-77*	7%	20%	14%	-16%	-20%
CSc1ccn(CCC(=O)O)c(=O)n1	-28	6%	?	?	10µM*	-5%
O=C(c1ccc2c(c1)N(Cc1cccc(Cl)c1)C(=O)c1ccccc1S2(=O)=O)N1CCCC1	?	nt	nt	-21%[46.1 µM]	nt	-1%
CC(C)COc1ccc(CN=C(N)N=C(N)N)cc1Cl	-76*	?	nt	nt	-6%	?
O=C(CCCn1c(=O)c2sccc2n(Cc2ccc(F)cc2Cl)c1=O)NCc1ccc2c(c1)OCO2	-30	nt	16%[46.1 µM]	4%[46.1 µM]	nt	-16%
CCOc1ccccc1N(CC(=O)Nc1c(C)n(C)n(-c2ccccc2)c1=O)S(=O)(=O)c1ccccc1	-78*	9%	nt	nt	-1%	11%
COc1cc(NS(=O)(=O)c2ccc(-c3cc(C)no3)cc2)cc(OC)c1	-85*	nt	nt	-17%[46.1 µM]	nt	-5%
N/C(=N\OC(=O)CC1CCCCC1)c1ccccn1	-60*	6%	2%	?	-1%	nt
O=C(c1ccc2c(c1)N(Cc1cccc(Cl)c1)C(=O)c1ccccc1S2(=O)=O)N1CCN(Cc2ccccc2)CC1	-67*	nt	nt	?	nt	-13%
CCc1c2c(nc3ccc(OC(=O)N4CCC(N5CCCCC5)CC4)cc13)-c1cc3c(c(=O)n1C2)COC(=O)[C@]3(O)CC	-92*	-13%	nt	nt	nt	0%
Nc1ncnc2c1nc(SCCO)n2Cc1ccccc1	-74*	10%	-1%[46.1 µM]	nt	3%	-25%
O=C(c1ccc2c(c1)N(Cc1cccc(Cl)c1)C(=O)c1ccccc1S2(=O)=O)N1CCCCCC1	-65*	nt	nt	?	nt	3%
